Source: PubChem BioAssay (EPA / NIEHS)
Several values for one entry are separate records, joined by “and”; a condition that tells them apart may be missing. Equal entries are not always repeated. Activity calls are given as the source filed them. How the source made its calls: active means hit-call score of the fitted dose curve at least 0.9, where 1 is the maximum; inactive means score below 0.9.

Legend:
[1] = ATG_CRE_CIS: Attagene CIS-FACTORIAL HepG2 Assay for human cAMP Responsive Element (CRE) binding protein 3 (AID 2282926); details: HepG2 CRE cis-reporter, Attagene multiplexed mRNA; actives raise or lower the signal
How it was run: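 We dosed HepG2 cells bearing multiple cis-promoter reporter units for 24 h and measured reporter mRNA by RT-PCR with capillary electrophoresis detection. Bidirectional concentration-response fitting used DMSO as negative control.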

[2] = molecular target: CCAAT/enhancer-binding protein beta (Homo sapiens) (UniProt P17676); assay: ATG_C_EBP_CIS: Attagene CIS-FACTORIAL HepG2 Assay for human CCAAT/Enhancer Binding Protein (C/EBP) beta (AID 2282927); details: HepG2 Attagene cis-factorial transcription factor reporter; actives raise or lower the signal
How it was run: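 RT-PCR/capillary electrophoresis fluorescence of reporter mRNA, 24 h post-dose, in HepG2 cells carrying transfected cis-promoter reporter units. Bidirectional curve fitting against DMSO baseline captures gain or loss of signal.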

[3] = ATG_CMV_CIS: Attagene CIS-FACTORIAL HepG2 Assay for human CMV (Internal Marker) (AID 2282928); details: HepG2 CMV promoter reporter, transcription factor profiling; actives raise or lower the signal;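 further: endpoint acts as a background internal control marker rather than a target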
How it was run: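 Endogenous transcription factor activity read in HepG2 via transfected cis-promoter reporter units. After 24 h dosing, reporter mRNA measured by RT-PCR/capillary electrophoresis; gain or loss of signal fit relative to DMSO.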

[4] = ATG_DR4_LXR_CIS: Attagene CIS-FACTORIAL HepG2 Assay for human Liver X Receptor (LXR), DR4 submotif (AID 2282929); details: HepG2 Attagene DR4 cis-reporter, mRNA transcription; actives raise or lower the signal
How it was run: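 Endogenous factor activity at a DR4 cis-element is read as reporter mRNA in transiently transfected HepG2 cells. Exposure lasts 24 h; transcripts are amplified, fluorescently labelled and sized by capillary electrophoresis, with DMSO as baseline.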

[5] = molecular target: Aryl hydrocarbon receptor (Homo sapiens) (UniProt P35869); assay: ATG_Ahr_CIS: Attagene CIS-FACTORIAL HepG2 Assay for human Aryl Hydrocarbon Receptor (Ahr) (AID 2282930); details: HepG2 AhR cis-factorial reporter transcription; actives raise or lower the signal
How it was run: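 HepG2 cells transiently transfected with cis-element-driven multiplexed reporter transcription units; endogenous transcription factor activity measured as reporter mRNA 24 h after dosing. RT-PCR, 6-FAM labelling, HpaI digestion, capillary electrophoresis; bidirectional fitting versus DMSO baseline.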

[6] = ATG_AP_1_CIS: Attagene CIS-FACTORIAL HepG2 Assay for human Activator Protein 1 (AP-1) (AID 2282931); details: HepG2 Attagene cis-factorial AP-1 reporter mRNA; actives raise or lower the signal
How it was run: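 Fluorescence of labelled PCR fragments separated by capillary electrophoresis gives reporter mRNA levels. HepG2 with transfected cis-regulated reporter units, 24 h exposure; DMSO serves as baseline for bidirectional curve fits.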

[7] = ATG_AP_2_CIS: Attagene CIS-FACTORIAL HepG2 Assay for human Activator Protein 2 (AP-2) (AID 2282932); details: HepG2 AP-2 cis-reporter, Attagene transcription factor profiling; actives raise or lower the signal
How it was run: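 Bidirectional curve fitting against DMSO was applied to reporter mRNA signals from HepG2 cells 24 h after dosing. Cis-promoter reporter units, transiently transfected, were read by RT-PCR plus capillary electrophoresis.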

[8] = ATG_BRE_CIS: Attagene CIS-FACTORIAL HepG2 Assay for human Bone Morphogenetic Protein (BMP) Response Element (BRE) (AID 2282933); details: HepG2 BMP response element reporter, Attagene transcription factor profiling; actives raise or lower the signal
How it was run: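 HepG2 cells transiently transfected with CIS reporter units (endogenous TF activity, BMP response element), dosed 24 h. Reporter mRNA quantified by RT-PCR, fluorescent labelling and capillary electrophoresis; bidirectional fit vs DMSO baseline.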

[9] = molecular target: Retinoic acid receptor alpha (Homo sapiens) (UniProt P10276); assay: ATG_DR5_RAR_CIS: Attagene CIS-FACTORIAL HepG2 Assay for human Retinoic Acid Receptor Alpha (RARE), DR5 submotif (AID 2282934); details: HepG2 Attagene cis-factorial RARE DR5 reporter, mRNA; actives raise or lower the signal
How it was run: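 HepG2 cells transiently transfected with multiplexed reporter units under cis (DR5 RARE) promoters, so endogenous transcription factor activity is measured. After 24 h compound exposure, reporter mRNA is quantified by RT-PCR with fluorescent labelling and capillary electrophoresis; bidirectional fitting versus DMSO.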

[10] = molecular target: Transcription factor E2F1 (Homo sapiens) (UniProt Q01094); assay: ATG_E2F_CIS: Attagene CIS-FACTORIAL HepG2 Assay for human E2F Transcription Factor 1 (AID 2282935); details: HepG2 Attagene cis-reporter, E2F reporter RNA transcripts; actives raise or lower the signal
How it was run: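 Multiplexed cis-reporter assay: HepG2, transient transfection, 24 h dosing, mRNA quantitation by labeled RT-PCR and CE.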

Chain of Transcription factor E2F1 (Homo sapiens) (Q01094 whole entry, looked up): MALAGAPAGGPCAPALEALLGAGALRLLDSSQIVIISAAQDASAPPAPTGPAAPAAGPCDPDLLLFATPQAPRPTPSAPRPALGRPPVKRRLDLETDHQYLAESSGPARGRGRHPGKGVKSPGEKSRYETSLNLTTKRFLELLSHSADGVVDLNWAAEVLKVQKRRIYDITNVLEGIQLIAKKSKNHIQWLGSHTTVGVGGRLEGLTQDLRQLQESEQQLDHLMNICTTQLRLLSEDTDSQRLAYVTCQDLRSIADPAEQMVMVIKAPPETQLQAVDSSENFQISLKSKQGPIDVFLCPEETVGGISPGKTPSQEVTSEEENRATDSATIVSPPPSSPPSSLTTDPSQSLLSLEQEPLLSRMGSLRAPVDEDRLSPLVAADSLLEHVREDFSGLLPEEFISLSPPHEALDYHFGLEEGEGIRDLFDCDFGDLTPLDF
Chain of Retinoic acid receptor alpha (Homo sapiens) (P10276 whole entry, looked up): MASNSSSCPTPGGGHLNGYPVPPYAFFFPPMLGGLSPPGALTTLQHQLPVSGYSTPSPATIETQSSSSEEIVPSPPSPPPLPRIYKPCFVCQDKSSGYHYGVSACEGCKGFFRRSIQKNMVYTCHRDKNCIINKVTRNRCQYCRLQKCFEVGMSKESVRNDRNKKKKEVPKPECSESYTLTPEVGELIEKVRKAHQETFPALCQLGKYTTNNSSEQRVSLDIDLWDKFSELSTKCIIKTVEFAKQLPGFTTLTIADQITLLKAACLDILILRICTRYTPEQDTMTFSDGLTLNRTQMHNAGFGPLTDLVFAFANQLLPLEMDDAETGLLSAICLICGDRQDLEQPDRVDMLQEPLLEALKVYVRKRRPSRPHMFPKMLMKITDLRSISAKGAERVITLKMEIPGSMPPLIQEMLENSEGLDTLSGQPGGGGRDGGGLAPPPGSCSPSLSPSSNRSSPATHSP
Chain of Aryl hydrocarbon receptor (Homo sapiens) (P35869 whole entry, looked up): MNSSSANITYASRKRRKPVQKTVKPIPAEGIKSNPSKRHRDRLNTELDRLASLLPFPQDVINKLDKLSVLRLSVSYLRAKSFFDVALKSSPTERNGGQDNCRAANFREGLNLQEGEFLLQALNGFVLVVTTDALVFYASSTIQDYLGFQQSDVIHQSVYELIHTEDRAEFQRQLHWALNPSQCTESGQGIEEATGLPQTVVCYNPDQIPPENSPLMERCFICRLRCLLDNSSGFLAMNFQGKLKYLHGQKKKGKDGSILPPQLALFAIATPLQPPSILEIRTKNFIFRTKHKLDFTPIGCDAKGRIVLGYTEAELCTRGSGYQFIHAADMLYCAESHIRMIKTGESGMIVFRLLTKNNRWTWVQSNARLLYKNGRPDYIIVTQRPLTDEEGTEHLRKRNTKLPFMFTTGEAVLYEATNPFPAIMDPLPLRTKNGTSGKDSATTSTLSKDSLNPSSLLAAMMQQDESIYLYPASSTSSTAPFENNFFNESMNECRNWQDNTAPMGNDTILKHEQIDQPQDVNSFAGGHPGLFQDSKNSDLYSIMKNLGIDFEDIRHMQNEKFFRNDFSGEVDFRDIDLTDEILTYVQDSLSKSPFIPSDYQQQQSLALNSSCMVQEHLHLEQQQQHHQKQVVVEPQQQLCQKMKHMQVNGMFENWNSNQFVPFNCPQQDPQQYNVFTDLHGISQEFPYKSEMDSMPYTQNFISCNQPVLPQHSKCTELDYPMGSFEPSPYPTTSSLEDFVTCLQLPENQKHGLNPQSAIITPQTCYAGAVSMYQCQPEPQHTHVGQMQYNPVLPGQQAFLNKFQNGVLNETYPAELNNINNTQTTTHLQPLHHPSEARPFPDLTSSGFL
Chain of CCAAT/enhancer-binding protein beta (Homo sapiens) (P17676 whole entry, looked up): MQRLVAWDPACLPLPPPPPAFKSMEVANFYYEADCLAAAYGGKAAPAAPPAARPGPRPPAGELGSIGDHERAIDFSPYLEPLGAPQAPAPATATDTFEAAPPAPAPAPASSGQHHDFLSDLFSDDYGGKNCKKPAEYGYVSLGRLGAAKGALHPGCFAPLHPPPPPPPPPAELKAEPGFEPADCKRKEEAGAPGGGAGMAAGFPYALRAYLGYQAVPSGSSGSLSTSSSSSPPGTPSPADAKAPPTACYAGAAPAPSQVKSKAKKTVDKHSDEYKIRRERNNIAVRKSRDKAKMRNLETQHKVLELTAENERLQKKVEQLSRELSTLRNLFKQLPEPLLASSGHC

SMILES	outcome [1]	outcome [2]	outcome [3]	outcome [4]	outcome [5]	outcome [6]	outcome [7]	outcome [8]	outcome [9]	outcome [10]	AC50 [3]	AC50 [6]	AC50 [10]	AC50 [2]	AC50 [7]	AC50 [4]	AC50 [8]	AC50 [5]
CCNc1nc(Cl)nc(NC(C)(C)C)n1	inactive	inactive	inactive	inactive	inactive	inactive	inactive	inactive	inactive	inactive								
CC(C)(C)N(NC(=O)c1ccc(Cl)cc1)C(=O)c1ccccc1	inactive	inactive	inactive	inactive	inactive	inactive	inactive	inactive	inactive	inactive								
N#C/C=C/c1ccccc1	inactive	inactive	inactive	inactive	inactive	inactive	inactive	inactive	inactive	inactive								
O=C(O)C(F)(OC(F)(F)C(F)(F)C(F)(F)F)C(F)(F)F (stereo not given)	inactive	inactive	inactive	inactive	inactive	inactive	inactive	inactive	inactive	inactive								
CC(C)CBr	inactive	inactive	inactive	inactive	inactive	inactive	inactive	inactive	inactive	inactive								
Cc1ccc([N+](=O)[O-])cc1C	inactive	inactive	inactive	inactive	inactive	inactive	inactive	inactive	inactive	inactive								
CCC(C)(C)c1ccc(O)cc1	inactive	inactive		inactive	inactive		inactive	inactive			49 µM (active)	49.5 µM (active)	52.4 µM (active)					
O=P1(N(CCCl)CCCl)NCCCO1 (stereo not given)	inactive	inactive	inactive	inactive	inactive	inactive	inactive	inactive		inactive								
c1ccc(OP(Oc2ccccc2)Oc2ccccc2)cc1	inactive	inactive	inactive	inactive	inactive	inactive	inactive	inactive		inactive								
Cc1ccc(O)cc1C		inactive	inactive	inactive	inactive		inactive	inactive	inactive	inactive								
CCOC(=O)c1ccccc1C(=O)OCC	inactive	inactive	inactive	inactive		inactive	inactive	inactive	inactive	inactive								
CCOS(=O)(=O)OCC	inactive	inactive	inactive	inactive	inactive	inactive	inactive	inactive		inactive								
CCOc1ccc(C(C)(C)COCc2cccc(Oc3ccccc3)c2)cc1	inactive	inactive	inactive	inactive	inactive	inactive	inactive	inactive		inactive								
Nc1cc2c3c(c1)C(c1ccccc1)=N[C@@H](NC(=O)c1cccnc1)C(=O)N3CC2	inactive		inactive	inactive	inactive	inactive		inactive		inactive				40.6 µM (active)	145 µM (active)			
CSC(C)(C)C=NO	inactive	inactive	inactive	inactive	inactive	inactive	inactive	inactive		inactive								
CCCCN(CCCC)SN(C)C(=O)Oc1cccc2c1OC(C)(C)C2	inactive	inactive	inactive		inactive	inactive	inactive	inactive		inactive						100 µM (active)		
c1nc[nH]n1	inactive	inactive	inactive	inactive	inactive	inactive	inactive	inactive		inactive								
ClC(Cl)(Cl)c1ccccc1	inactive	inactive	inactive	inactive	inactive	inactive	inactive	inactive		inactive								
CCCN(CCC)c1c([N+](=O)[O-])cc(C(C)C)cc1[N+](=O)[O-]	inactive	inactive			inactive		inactive	inactive	inactive	inactive	56.2 µM (active)	130 µM (active)				5.57 µM (active)		
CC(Cl)(Cl)C(=O)O	inactive	inactive	inactive	inactive	inactive	inactive	inactive	inactive		inactive								
CCCCOCCOP(=O)(OCCOCCCC)OCCOCCCC	inactive	inactive	inactive	inactive		inactive	inactive	inactive	inactive	inactive								
c1ccc2c(c1)Nc1ccccc1S2	inactive	inactive		inactive		inactive	inactive		inactive	inactive	21.3 µM (active)						41.7 µM (active)	
CCCCc1ccccc1	inactive	inactive	inactive	inactive	inactive	inactive	inactive	inactive		inactive								
CCC1(c2ccccc2)C(=O)N=C(O)NC1=O (stereo not given)	inactive	inactive	inactive	inactive	inactive	inactive	inactive	inactive		inactive								
OCC1CO1 (stereo not given)	inactive	inactive	inactive	inactive	inactive	inactive	inactive	inactive		inactive								
C/C(=N\NC(=O)Nc1cc(F)cc(F)c1)c1ncccc1C(=O)O	inactive	inactive	inactive	inactive		inactive	inactive	inactive		inactive								57.2 µM (active) and 46.1 µM (active)
